Rpn11 block – inhibitors of human proteasome Rpn11; O00487; inhibition, % at 20 µM; 360,000 compounds, 0.59% hits; human 26S proteasome, Ub4-pepOG fluorescence polarization; 20S core pre-blocked with epoxomicin;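 active = inhibition at 20 µM, scaled to each plate's controls, above about 33%, limit read from the data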
Target sequence (O00487 whole entry, looked up): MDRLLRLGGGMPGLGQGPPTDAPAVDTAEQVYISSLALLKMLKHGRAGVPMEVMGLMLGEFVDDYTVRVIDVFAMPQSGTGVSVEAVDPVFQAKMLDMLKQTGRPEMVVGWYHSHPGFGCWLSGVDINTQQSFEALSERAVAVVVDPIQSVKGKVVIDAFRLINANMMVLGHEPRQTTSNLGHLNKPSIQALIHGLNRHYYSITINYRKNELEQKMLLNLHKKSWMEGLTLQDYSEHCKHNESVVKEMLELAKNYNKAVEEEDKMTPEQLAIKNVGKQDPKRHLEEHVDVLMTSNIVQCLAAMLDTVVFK
dFosB act – enhances mouse delta FosB homodimer DNA binding. P13346. purified delta FosB, TAMRA-CDK5 oligo fluorescence polarization; percent of positive-control signal above neutral wells. activation, % at 25 µM. 340,000 compounds, 0.99% hits. AID 493131;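 active = mean activation above about 17%, with every replicate also reaching it, limit read from the data, passing the limit was not always enough; inconclusive = only one of the two conditions met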
EBNA-1 inh – blocks EBNA-1 binding to DNA; EBNA-1 DNA binding, fluorescence polarization; inhibition, % at 14.8 µM; 300,000 compounds, 0.34% hits; AID 1950; in the data active = inhibition above about 28%
TPT1 inh – C. albicans TPT1 enzyme inhibition | recombinant caTPT1, FP RNA substrate dephosphorylation | inhibition, % at 5 µM | 300,000 compounds, 0.81% hits | AID 1962;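 active = inhibition above the mean of all tested compounds plus 3 SD, set per screening campaign, cut at about 24% in these data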
NR3A LBD binder – NR3A (human) ligand-binding domain modulation; NR3A LBD differential scanning fluorimetry, Tm shift; 0% = protein alone, 100% = glycine-bound protein; Tm shift relative to glycine control, % at 25 µM; 340,000 compounds, 2.5% hits; AID 1259313;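 active = melting temperature shift of at least 10% of the positive control shift, at one fixed dose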
ZTA DNA inh – counter-screen for EBNA-1 inhibitors: inhibitors of Epstein-Barr virus ZTA. ZTA-DNA binding, fluorescence polarization. inhibition, % at 11 µM. 320,000 compounds, 0.15% hits; in the data active = inhibition above about 33%
Hits are given with their value; . = inactive; ? = inconclusive; / = no result given. An excerpt weighted towards active compounds, which were near 4.5% of everything screened.

SMILES | Rpn11 block | dFosB act | EBNA-1 inh | TPT1 inh | NR3A LBD binder | ZTA DNA inh
CCOC(=O)c1ccc(Nc2nc(N)c3cc(OC)c(OC)cc3n2)cc1 | . | 37.3 | . | . | . | .
O=C(N/N=C/c1cccs1)c1cc(-c2ccc(Cl)s2)[nH]n1 | . | . | . | . | 33 | .
O=C(Nc1cccc(-c2csc(Nc3ccccc3)n2)c1)c1ccccc1 | . | . | . | . | 11 | .
COc1ccc(CCC(=O)OCC(=O)c2ccc(C)cc2)cc1 | . | . | . | . | 56 | .
CC1=NN(c2ccc(Cl)cc2)C(=O)C1C(c1cccc(O)c1)c1c(C)[nH]n(-c2ccc(Cl)cc2)c1=O (stereo unspecified) | . | . | . | . | 15 | .
Oc1ccc(/C=N/Nc2ccccc2)cc1 | . | . | . | . | . | .
CCCS(=O)(=O)NC(=O)C1(C)CCN(C(=O)CSc2ccccc2)C1 (stereo unspecified) | . | / | / | / | / | /
Fc1ccc(Nc2ccc(-c3ccc(F)cc3)nn2)cc1 | . | . | . | . | 26 | .
O=C(NC(=S)Nc1cccc(O)c1)C1CCCCC1 | . | . | / | / | . | /
COc1cc(N/N=C(\C)c2ccc(O)c(C)c2)nc(-c2ccccc2)n1 | . | . | . | . | 22 | .
CCCCc1ccc(NC(=S)Nc2ccc(Nc3ccc(OC)cc3)cc2)cc1 | . | . | . | . | 11.9 | .
Nc1cc(N)nc(SCC(=O)Nc2ccc3c(c2)OCO3)n1 | . | . | . | . | . | .
O=C(c1ccccc1F)N1CCN(c2ccccc2F)CC1 | . | . | . | . | 11.9 | .
CCCCc1ccc(NC(=S)NCc2cccc(OC)c2)cc1 | . | . | . | . | 11.0 | .
O=C(CN(C1CCCCC1)S(=O)(=O)c1ccc(F)cc1)NCC1CCCO1 (stereo unspecified) | . | . | / | / | . | /
COc1cc2nc(SCc3ccc(C(F)(F)F)cc3)n(Cc3cccs3)c(=N)c2cc1OC | . | . | . | . | 24.4 | .
CC(C)(C)n1cn[nH]c1=S | . | . | . | . | . | .
Oc1ccccc1N=Cc1c(O)ccc2ccccc12 | / | . | / | / | . | /
COc1ccccc1NS(=O)(=O)c1ccc(N/N=C/c2ccccc2OCC(=O)O)c([N+](=O)[O-])c1 | . | . | . | . | . | .
O=C(Cn1cc(COc2ccc3ccc(=O)oc3c2)nn1)c1ccc(O)cc1 | . | . | / | / | 46 | /
Cc1ccc(C(=O)NC(=S)Nc2ccc(NC(=O)c3cccs3)cc2)cc1[N+](=O)[O-] | . | . | . | . | 30.7 | .
NC(=S)N/N=C\c1c2ccccc2cc2ccccc12 | . | . | . | . | . | .
O=C(COC(=O)CCCSc1nc2ccccc2[nH]1)Nc1ccc(Cl)cc1 | . | . | . | . | 16 | .
Cc1cc(Br)c(NC(=O)c2c(-c3c(Cl)cccc3Cl)noc2C)c(Br)c1 | . | . | . | . | 12 | .
Cc1ccc(SCC(=O)NC2CCCCCC2)cc1 | . | . | . | . | . | .
SMILES | Rpn11 block | dFosB act | EBNA-1 inh | TPT1 inh | NR3A LBD binder | ZTA DNA inh
O=C(Nc1ccc(Nc2ccccc2)cc1)c1ccccc1 | / | / | . | . | 13.5 | .
Oc1ccc(C[C@H]2CNC(=S)N2CCc2cc(C(F)(F)F)cc(C(F)(F)F)c2)cc1 | . | . | . | . | 31 | .
COc1ccc(C2/C=C\CC(NC(=O)OCC3c4ccccc4-c4ccccc43)CC(=O)N2Cc2ccccc2F)cc1 (stereo unspecified) | . | . | / | / | 14 | /
N#CCC(=O)Nc1ccc(C(=O)Nc2ccc3c(c2)OCO3)cc1 | . | . | / | / | 29.1 | .
O=C(NCc1ccco1)c1ccccc1NS(=O)(=O)c1ccc(Cl)s1 | . | . | . | . | . | .
Cc1ccc(S(=O)(=O)N2CCOCC2)cc1NC(=O)Nc1ccc([N+](=O)[O-])cc1 | . | . | / | / | . | /
COc1cc(/C=N/NC(=O)c2ccc(N)cc2)ccc1OC(=O)c1cccc(C)c1 | . | . | / | / | . | /
CC(C)(CO)NCC#Cc1ccccc1 | . | . | . | . | . | .
